A selection: hits, their analogues and other compounds. The true share with any hit is near 2.4%.
POLK inh: DNA polymerase kappa (human) inhibition; 400,000 compounds, 0.53% hits; purified Pol kappa, fluorescent DNA synthesis assay, 10 min; AID 588579; Potency, µM (titrated, usually from 107 µM), without a hit: top-dose activity, negative = inhibition, usual class: inhibitors; note: % is set by controls: 0 for no effect and ±100 for the full control effect
Target sequence (Q9UBT6 whole entry, looked up): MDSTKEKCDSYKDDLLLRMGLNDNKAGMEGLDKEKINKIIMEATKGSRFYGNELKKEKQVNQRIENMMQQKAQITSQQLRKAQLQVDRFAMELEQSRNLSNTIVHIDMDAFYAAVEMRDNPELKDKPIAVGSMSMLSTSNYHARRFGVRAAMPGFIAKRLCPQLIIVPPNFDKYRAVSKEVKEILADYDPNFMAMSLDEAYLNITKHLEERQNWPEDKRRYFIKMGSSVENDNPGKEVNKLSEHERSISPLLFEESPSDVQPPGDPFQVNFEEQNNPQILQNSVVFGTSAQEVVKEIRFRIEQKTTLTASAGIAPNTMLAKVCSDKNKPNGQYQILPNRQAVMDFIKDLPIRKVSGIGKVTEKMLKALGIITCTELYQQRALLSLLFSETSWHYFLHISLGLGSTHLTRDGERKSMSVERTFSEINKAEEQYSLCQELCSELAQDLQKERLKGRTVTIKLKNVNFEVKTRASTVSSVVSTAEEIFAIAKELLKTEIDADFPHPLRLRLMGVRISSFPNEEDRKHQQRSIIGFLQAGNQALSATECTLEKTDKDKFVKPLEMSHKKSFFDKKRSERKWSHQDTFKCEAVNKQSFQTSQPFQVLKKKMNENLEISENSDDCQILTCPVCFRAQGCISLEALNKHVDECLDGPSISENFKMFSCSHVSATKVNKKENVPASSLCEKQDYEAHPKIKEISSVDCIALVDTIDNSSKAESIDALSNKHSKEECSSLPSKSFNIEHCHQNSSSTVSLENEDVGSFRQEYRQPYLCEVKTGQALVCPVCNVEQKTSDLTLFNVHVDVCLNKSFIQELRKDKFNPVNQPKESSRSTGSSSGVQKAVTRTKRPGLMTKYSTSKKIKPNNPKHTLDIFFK
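50 nM final substrate added after 15 min RT preincubation of 10 nM Pol kappa with compound; fluorescence read at 0 and 10 min.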
WRN inhibitor: WRN helicase (human) inhibition; Q14191; WRN helicase unwinding, fluorescent forked duplex, kinetic; Potency, µM (series often up to 114 µM), inactives show at the highest dose activity change, negative = inhibition, hits mostly inhibitors; 360,000 compounds, 0.46% hits; AID 651768; note: % is set by controls: 0 for no effect and ±100 for the full control effect; nearly all actives have a fitted effect of over 55% in size
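Kinetic fluorescence helicase assay: unwinding of a quenched forked DNA duplex (100 nM final) with 2 mM ATP final raises red fluorescence (525/598 nm). Compounds sat 15 min at room temperature with 20 nM WRN beforehand.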
FEN1 inhibitor: blocks human flap endonuclease 1. AID 588795. 390,000 compounds, 0.35% hits. P39748. Recombinant FEN1 flap cleavage, fluorescence, 15 min. Potency, µM (doses to about 114 µM), for inactives: at the highest dose activity change, negative = inhibition, actives largely listed as inhibitors; note: % is set by controls: 0 for no effect and ±100 for the full control effect; nearly all actives have a fitted effect of over 65% in size
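Recombinant FEN1 (10 nM) was preincubated with pin-transferred compounds for 15 min at room temperature, then flap DNA substrate (50 nM final) was added. Plates were read at 0 and 15 min, and normalized concentration–response data were fitted to a four-parameter Hill equation.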
POLI inh: inhibitors of human DNA polymerase iota; Potency, µM (highest dose often 115 µM), for the others: at the top dose activity, negative = inhibition, actives largely listed as inhibitors; 390,000 compounds, 1% hits; Pol iota fluorescent replication assay, 10 min
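Fluorescent replication assay read twice, at 0 min and 10 min after adding 50 nM (final) substrate. Enzyme (10 nM) and compounds were first incubated 15 min at room temperature; enzyme-free buffer wells were negative controls.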
Pol eta inh: blocks human DNA polymerase eta activity. Q9Y253. recombinant Pol eta, fluorescent DNA replication assay. Potency, µM (top dose mostly 114 µM), inactives show at the highest dose activity change, negative = inhibition, hits mostly inhibitors. 390,000 compounds, 1.2% hits; note: % is set by controls: 0 for no effect and ±100 for the full control effect
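Pol eta (10 nM) was preincubated with compounds for 15 min at room temperature, after which fluorescent replication substrate (50 nM final) was added to start the reaction. Fluorescence was read kinetically at 0 and 10 min.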
POLB inh: blocks human DNA polymerase beta activity; AID 485314; P06746; Pol beta primer extension/strand displacement, fluorescence kinetic; 340,000 compounds, 1.3% hits; Potency, µM (top dose mostly 114 µM), without a hit: top-dose activity change, negative = inhibition, actives largely listed as inhibitors; note: % is set by controls: 0 for no effect and ±100 for the full control effect
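Human Pol beta at 10 nM; strand-displacement substrate 50 nM final. Compound exposure 15 min at room temperature before start, reaction 10 min at room temperature.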
Active calls of the source: *; ? = inconclusive; . = no result given; [ ] = another dose, or the depositor's remark. Calls come from the whole dose curve; as a rule, active = well fitted curve in the direction sought with a large enough effect; inconclusive = small, poorly fitted or top-dose-only effect, or another doubt; inactive = no such curve, though single readings can be large; an effect the other way counts as inactive or inconclusive. Potency is the fitted concentration of half-maximal effect.

SMILES	POLK inh	WRN inhibitor	FEN1 inhibitor	POLI inh	Pol eta inh	POLB inh
COc1ccc(C(=O)/C=C/c2cc(C(=O)O)cc3c2OCOC3)c(O)c1	-27%	?	-4%	?	50µM*	?
O=C(O)COc1ccc(Br)cc1/C=N/O	-27%	-9%[57.1 µM]	-5%	?	11µM*	25µM*
CC(=O)Nc1cccc(-n2cc3c(c2-c2ccccc2Cl)c(=O)n(C)c(=O)n3C)c1	89µM*	.	8%	?	8%	27%
CC(C)[C@H](N)C(=O)N[C@@H](CCC(N)=O)C(=O)NCC(=O)N[C@@H](CCC(=O)O)C(=O)N[C@@H](CCC(=O)O)C(=O)N[C@@H](CO)C(=O)N[C@@H](CC(N)=O)C(=O)N[C@@H](CC(=O)O)C(=O)N[C@@H](CCCCN)C(=O)O	16%[60.1 µM]	.	.	.	.	.
O=C(CSc1nnc(CNC(=O)c2c(F)cccc2F)o1)NCc1ccco1	-29%	?	0%	?	?	25µM*
Cc1cccc(C(=O)OCC(=O)c2ccc(CC(=O)N3CCOCC3)s2)c1C	79µM*	?	-5%	-96%	10µM*	.
COc1cc(/C=C2/SC(=S)N(CCC(=O)Nc3ccc(C(=O)O)cc3)C2=O)cc(OC)c1OC	-21%	4%[11.6 µM]	-17%	-10%	56µM*	4%
COc1ccc(Cl)cc1NC(=O)Cn1nc(Cc2ccncc2)c2ccccc2c1=O	-4%	.	8%	38%	-22%	16%
O=C(C[n+]1cc(Br)cc2ccccc21)c1ccccc1	4%	-3%	-14%	-22%	2%	-3%
Cc1c(NC(=O)c2ccc(N3CCCC3)c([N+](=O)[O-])c2)cccc1-c1nc2ccccc2s1	1%	1%[11.6 µM]	-7%	79µM*	7%	2%
O=C(NC(=S)Nc1ccc(NC(=O)c2cccs2)cc1)c1cc2ccccc2o1	-15%	-23%	7%	3%	?	13µM*
Nc1c(C(=O)Nc2nccs2)sc2nc(-c3cccs3)cc(C(F)(F)F)c12	1%	-10%	-5%	-12%	?	45µM*
O=c1ccsn1Cc1ccccc1	0%	50µM*	56µM*	25µM*	-14%	4%
COc1cc(/C=C(\C#N)C(=O)NCCc2ccccc2)cc(OC)c1O	-5%	-6%	9%	41%	-10%	21%
C=CCSc1nnc2nc3c(nn12)c1cc(C)ccc1n3CC=C	2%	?	-10%	?	?	25µM*
CC(C)N(c1ccc(C=O)cc1)C(C)C	-3%	.	-7%	18%	.	.
O=C(CSc1oc(-c2ccco2)nc1S(=O)(=O)c1ccc(Cl)cc1)c1ccc(Cl)cc1	50µM*	.	-19%	?	-3%	1%
CN(C)c1ccc(C(=S)Nc2ccccc2)cc1	0%	-9%	15%	0%	-14%	-25%
CC(C)(C)n1ncc2c(=O)n(Cc3cccc(F)c3)cnc21	8%	.	14%	-10%	.	.
COCCC(=O)N1CCc2c([nH]c3ccccc23)C1C(C)(C)C (configuration not stated)	7%	3%	-3%	29%	-5%	-11%
COc1ccc(S(=O)(=O)NCc2cccn2Cc2cccc(C)c2)cc1OC	-7%[60.1 µM]	.	0%	-4%	-17%	-16%
CN(C)c1ccc(/C=C2\CCc3ccccc32)cc1	5%	.	0%	-11%	.	.
Cc1cccc(N=C2C(=O)Nc3c(Cl)cccc32)c1	-12%	1%	-9%	?	-4%	2%
COc1ccc(-c2c3c(=O)n(C)c(=O)n(C)c3c3n2-c2ccccc2NC3c2ccco2)cc1 (configuration not stated)	-2%	.	-3%	-17%	-16%	-19%
O=C1N/C(=C/c2cccn2-c2ccc(F)cc2)C(=O)N1Cc1ccccc1F	-30%	2%	-3%	137%	2%	1%
O=C(Nc1ccc(-c2nc3ncccc3o2)cc1)c1ccco1	?	-21%[57.1 µM]	1%	?	?	35µM*
